# PubChem BioAssay (EPA / NIEHS)
# Several values for one entry are separate records, joined by “and”; a condition that tells them apart may be missing. Equal values may be shown once. Results filed as inconclusive are left out. Some structures have more than one record in an assay (separate samples or runs), and their calls can disagree. Activity calls are given as the source filed them. The calls were made as follows, unless noted: active = hit-call score of the fitted dose curve at least 0.9, where 1 is the maximum; inconclusive = response in the unintended direction; inactive = score below 0.9.
# Assays:
# [1] = ATG_TAL_CIS: Attagene CIS-FACTORIAL HepG2 Assay for human TAL Basal Promoter (AID 2282966; active = hit-call score of the fitted dose curve at least 0.9, where 1 is the maximum; inactive = score below 0.9;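 also: background control endpoint measuring basal TAL promoter reporter mRNA not a specific factor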); conditions: HepG2 Attagene cis-factorial TAL promoter reporter; actives raise or lower the signal
# How it was run: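 Steps: transfect HepG2 with multiple reporter transcription units; dose 24 h; isolate RNA, reverse-transcribe, PCR-amplify, label with 6-FAM, digest with HpaI; resolve by capillary electrophoresis. Bidirectional fitting against DMSO baseline.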
# [2] = ATG_TGFb_CIS: Attagene CIS-FACTORIAL HepG2 Assay for human Transforming Growth Factor (TGF) (AID 2282967; active = hit-call score of the fitted dose curve at least 0.9, where 1 is the maximum; inactive = score below 0.9); conditions: HepG2 Attagene CIS TGFb reporter, mRNA transcription; actives raise or lower the signal
# How it was run: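 Endogenous TGFB1-linked transcription factor activity read as reporter mRNA via RT-PCR and capillary electrophoresis, 24 h after dosing transiently transfected HepG2 cells. Gain or loss of signal fitted relative to DMSO.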
# [3] = ATG_VDRE_CIS: Attagene CIS-FACTORIAL HepG2 Assay for human Vitamin D Receptor Element (VDRE) (AID 2282968; active = hit-call score of the fitted dose curve at least 0.9, where 1 is the maximum; inactive = score below 0.9); conditions: HepG2 VDRE cis-reporter transcription, actives raise or lower the signal
# How it was run: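 Reporter mRNA induction, quantified by capillary electrophoresis of fluorescently labelled RT-PCR products, was read 24 h after dosing HepG2 cells carrying transiently transfected cis-regulated reporter units; gain or loss relative to DMSO.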
# [4] = target: Nuclear receptor subfamily 1 group I member 3 (Homo sapiens) (UniProt Q14994); test: ATG_CAR_TRANS: Attagene TRANS-FACTORIAL HepG2 Assay for human Constitutive Androstane Receptor (CAR) (AID 2282969); conditions: HepG2 Attagene TRANS-FACTORIAL CAR reporter;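 also: activators raise reporter mRNA above DMSO so AC50 marks induction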
# Nuclear receptor subfamily 1 group I member 3 (Homo sapiens), sequence (Q14994 whole entry, looked up, the tested form may be a part): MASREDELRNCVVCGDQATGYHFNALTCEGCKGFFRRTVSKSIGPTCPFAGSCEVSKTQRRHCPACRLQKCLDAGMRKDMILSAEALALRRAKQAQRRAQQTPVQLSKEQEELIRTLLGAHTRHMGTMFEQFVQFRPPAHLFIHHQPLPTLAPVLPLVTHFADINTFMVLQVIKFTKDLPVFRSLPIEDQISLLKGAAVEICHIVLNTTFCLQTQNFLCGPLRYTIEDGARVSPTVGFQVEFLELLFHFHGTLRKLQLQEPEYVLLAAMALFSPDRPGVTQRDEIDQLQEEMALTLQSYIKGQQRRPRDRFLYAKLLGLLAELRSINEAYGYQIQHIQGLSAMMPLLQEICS
# How it was run: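 Readout is reporter mRNA induction, quantified by fluorescent primer extension and capillary electrophoresis after RT-PCR. Cells were HepG2 transiently carrying chimeric NR-Gal4 constructs with GAL4-UAS reporters, treated for 24 h; activity scored upward from DMSO.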
# [5] = target: Estrogen receptor (Homo sapiens) (UniProt P03372); test: ATG_ERa_TRANS: Attagene TRANS-FACTORIAL HepG2 Assay for human Estrogen Receptor alpha (ERa) (AID 2282970); conditions: HepG2 Attagene TRANS ERa GAL4 reporter, mRNA
# Estrogen receptor (Homo sapiens), sequence (P03372 whole entry, looked up, the tested form may be a part): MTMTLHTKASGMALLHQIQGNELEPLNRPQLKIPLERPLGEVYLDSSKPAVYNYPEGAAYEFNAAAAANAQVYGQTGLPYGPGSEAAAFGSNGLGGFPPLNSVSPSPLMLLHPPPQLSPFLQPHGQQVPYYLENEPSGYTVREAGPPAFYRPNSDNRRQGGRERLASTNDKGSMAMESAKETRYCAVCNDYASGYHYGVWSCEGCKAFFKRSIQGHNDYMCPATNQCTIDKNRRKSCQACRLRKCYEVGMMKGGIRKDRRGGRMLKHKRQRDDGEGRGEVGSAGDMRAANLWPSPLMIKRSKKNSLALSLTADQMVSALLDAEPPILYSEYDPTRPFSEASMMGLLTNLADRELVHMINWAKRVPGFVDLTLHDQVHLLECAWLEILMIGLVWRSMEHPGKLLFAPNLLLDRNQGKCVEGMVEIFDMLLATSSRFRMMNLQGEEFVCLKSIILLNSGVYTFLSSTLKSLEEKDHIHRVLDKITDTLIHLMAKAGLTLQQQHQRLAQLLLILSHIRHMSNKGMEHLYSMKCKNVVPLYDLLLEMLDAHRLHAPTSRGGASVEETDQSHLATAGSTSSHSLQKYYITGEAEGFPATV
# How it was run: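 Multiplexed cell-based reporter format in HepG2: chimeric ERa-Gal4 protein drives GAL4-UAS reporter transcription. Fluorescent reporter mRNA quantified by capillary electrophoresis 24 hours after dosing; endpoint fitted as signal gain against DMSO.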
# [6] = target: X-box-binding protein 1 (Homo sapiens) (UniProt P17861); test: ATG_Xbp1_CIS: Attagene CIS-FACTORIAL HepG2 Assay for human X-box Binding Protein 1 (XBP1) (AID 2282972; active = hit-call score of the fitted dose curve at least 0.9, where 1 is the maximum; inactive = score below 0.9); conditions: HepG2 XBP1 cis-element reporter, Attagene multiplex; actives raise or lower the signal
# X-box-binding protein 1 (Homo sapiens), sequence (P17861 whole entry, looked up): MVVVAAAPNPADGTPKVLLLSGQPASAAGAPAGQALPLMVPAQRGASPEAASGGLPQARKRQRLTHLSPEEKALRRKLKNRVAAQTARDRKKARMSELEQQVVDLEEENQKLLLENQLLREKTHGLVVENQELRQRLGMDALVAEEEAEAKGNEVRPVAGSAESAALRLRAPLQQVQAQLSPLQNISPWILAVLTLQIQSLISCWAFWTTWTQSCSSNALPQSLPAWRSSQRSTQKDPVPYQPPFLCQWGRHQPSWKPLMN
# How it was run: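 HepG2 cells transiently transfected with cis-regulated multiple reporter transcription units; endogenous transcription factor activity measured 24 hours after chemical dosing. Reporter mRNA quantified by RT-PCR, 6-FAM primer extension, HpaI digestion and capillary electrophoresis; bidirectional fitting versus DMSO.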
# [7] = ATG_M_19_TRANS: Attagene TRANS-FACTORIAL HepG2 Assay for M19 Transcription Factor (Internal Marker) (AID 2282974); conditions: HepG2 Attagene TRANS-FACTORIAL M19 internal marker reporter
# How it was run: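 Multiplexed TRANS format: HepG2 liver cells bearing transient GAL4-UAS reporter units, chemical treatment 24 h, reporter transcripts quantified by RT-PCR plus capillary electrophoresis. DMSO defines baseline.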
# [8] = target: Oxysterols receptor LXR-alpha (Homo sapiens) (UniProt Q13133); test: ATG_LXRa_TRANS: Attagene TRANS-FACTORIAL HepG2 Assay for human Liver X Receptor alpha (LXRa) (AID 2282980); conditions: HepG2 Attagene TRANS reporter, LXRa transactivation
# Oxysterols receptor LXR-alpha (Homo sapiens), sequence (Q13133 whole entry, looked up, the tested form may be a part): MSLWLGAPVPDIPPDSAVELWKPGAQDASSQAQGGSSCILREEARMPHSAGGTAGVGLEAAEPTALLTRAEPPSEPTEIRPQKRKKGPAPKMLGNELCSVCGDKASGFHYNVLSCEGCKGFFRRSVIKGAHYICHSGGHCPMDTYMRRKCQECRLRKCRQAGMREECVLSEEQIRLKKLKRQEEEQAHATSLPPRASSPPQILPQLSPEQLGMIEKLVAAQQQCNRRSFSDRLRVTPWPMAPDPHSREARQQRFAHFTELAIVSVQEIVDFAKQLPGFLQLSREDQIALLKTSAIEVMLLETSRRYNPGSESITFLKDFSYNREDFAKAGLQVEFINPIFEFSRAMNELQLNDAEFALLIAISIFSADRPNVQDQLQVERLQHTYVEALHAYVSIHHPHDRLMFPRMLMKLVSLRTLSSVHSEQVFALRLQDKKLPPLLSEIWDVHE
# How it was run: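 In this multiplexed TRANS system, compounds act on HepG2 cells carrying GAL4-UAS reporter units and a receptor-GAL4 fusion for 24 h. Induced reporter RNA is amplified, fluorescently labelled and sized by capillary electrophoresis, with DMSO as baseline.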
# [9] = target: Oxysterols receptor LXR-beta (Homo sapiens) (UniProt P55055); test: ATG_LXRb_TRANS: Attagene TRANS-FACTORIAL HepG2 Assay for human Liver X Receptor beta (LXRb) (AID 2282981); conditions: HepG2 Attagene TRANS GAL4-LXRb reporter, mRNA
# Oxysterols receptor LXR-beta (Homo sapiens), sequence (P55055 whole entry, looked up, the tested form may be a part): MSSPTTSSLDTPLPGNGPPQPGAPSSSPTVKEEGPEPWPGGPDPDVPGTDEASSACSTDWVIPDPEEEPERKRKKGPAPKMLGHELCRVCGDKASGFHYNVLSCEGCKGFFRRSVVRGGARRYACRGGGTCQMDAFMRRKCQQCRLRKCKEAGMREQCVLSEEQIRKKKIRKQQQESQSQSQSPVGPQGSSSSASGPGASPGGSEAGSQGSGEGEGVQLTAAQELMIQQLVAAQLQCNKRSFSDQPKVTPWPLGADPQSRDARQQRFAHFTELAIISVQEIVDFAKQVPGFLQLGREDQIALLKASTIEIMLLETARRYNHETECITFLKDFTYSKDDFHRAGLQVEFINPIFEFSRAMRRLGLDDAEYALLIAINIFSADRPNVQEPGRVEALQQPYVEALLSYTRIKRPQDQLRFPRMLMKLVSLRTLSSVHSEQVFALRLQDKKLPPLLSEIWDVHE
# How it was run: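 Transient transfection HepG2 (multiplexed RTUs, GAL4-UAS); NR-Gal4 chimera; 24 h exposure; RNA → RT-PCR → 6-FAM primer extension → HpaI → CE; increase vs DMSO.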
# [10] = target: Hepatocyte nuclear factor 4-alpha (Homo sapiens) (UniProt P41235); test: ATG_HNF4a_TRANS: Attagene TRANS-FACTORIAL HepG2 Assay for human Hepatocyte Nuclear Factor 4 alpha (HNF4a) (AID 2282982); conditions: HepG2 HNF4a transactivation reporter, mRNA readout
# Hepatocyte nuclear factor 4-alpha (Homo sapiens), sequence (P41235 whole entry, looked up, the tested form may be a part): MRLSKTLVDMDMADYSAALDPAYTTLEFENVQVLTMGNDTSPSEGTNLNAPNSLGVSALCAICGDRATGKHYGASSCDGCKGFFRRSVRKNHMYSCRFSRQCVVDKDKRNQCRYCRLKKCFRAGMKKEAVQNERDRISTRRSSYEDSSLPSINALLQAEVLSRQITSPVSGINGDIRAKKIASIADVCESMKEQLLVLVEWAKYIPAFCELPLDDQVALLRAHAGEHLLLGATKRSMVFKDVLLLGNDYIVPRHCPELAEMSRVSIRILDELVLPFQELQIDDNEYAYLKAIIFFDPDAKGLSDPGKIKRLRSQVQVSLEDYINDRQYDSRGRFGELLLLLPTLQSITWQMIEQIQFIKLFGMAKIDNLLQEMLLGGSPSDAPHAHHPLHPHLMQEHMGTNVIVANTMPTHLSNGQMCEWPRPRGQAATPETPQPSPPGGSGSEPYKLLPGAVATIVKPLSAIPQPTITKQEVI
# How it was run: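 Readout is fluorescent reporter-transcript fragments resolved by capillary electrophoresis after RT-PCR from HepG2 cells dosed for 24 h. Cells carried transfected GAL4-UAS reporter constructs measuring exogenous NR-GAL4 chimera activity; DMSO served as baseline.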
# [11] = ATG_M_06_TRANS: Attagene TRANS-FACTORIAL HepG2 Assay for M06 Transcription Factor (Internal Marker) (AID 2282983); conditions: HepG2 Attagene TRANS M06 internal marker reporter;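 also: reporter transcript level by RT-PCR then capillary electrophoresis fluorescence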
# How it was run: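 Internal-marker background readout from a multiplexed TRANS reporter system in HepG2; 24 h dosing; mRNA induction quantified by RT-PCR plus capillary electrophoresis fluorescence; DMSO as negative control and baseline.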
# [12] = ATG_M_32_TRANS: Attagene TRANS-FACTORIAL HepG2 Assay for M32 Transcription Factor (Internal Marker) (AID 2282984); conditions: HepG2 Attagene TRANS M32 internal marker reporter;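 as to outcome: transcript level of a background control reporter unit measured by RT-PCR and capillary electrophoresis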
# How it was run: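 Measures reporter mRNA induction in human HepG2 liver cells after 24 h chemical treatment. Transcripts from transiently transfected GAL4-UAS reporter units are amplified, fluorescently labelled and sized by capillary electrophoresis; gain of signal relative to DMSO.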
# [13] = target: Transcriptional activator Myb (Homo sapiens) (UniProt P10242); test: ATG_Myb_CIS: Attagene CIS-FACTORIAL HepG2 Assay for human Myeloblastosis (Myb) Proto-Oncogene Transcription Factor (AID 2282986; active = hit-call score of the fitted dose curve at least 0.9, where 1 is the maximum; inactive = score below 0.9); conditions: HepG2 Attagene CIS-FACTORIAL Myb reporter transcription; actives raise or lower the signal
# Transcriptional activator Myb (Homo sapiens), sequence (P10242 whole entry, looked up): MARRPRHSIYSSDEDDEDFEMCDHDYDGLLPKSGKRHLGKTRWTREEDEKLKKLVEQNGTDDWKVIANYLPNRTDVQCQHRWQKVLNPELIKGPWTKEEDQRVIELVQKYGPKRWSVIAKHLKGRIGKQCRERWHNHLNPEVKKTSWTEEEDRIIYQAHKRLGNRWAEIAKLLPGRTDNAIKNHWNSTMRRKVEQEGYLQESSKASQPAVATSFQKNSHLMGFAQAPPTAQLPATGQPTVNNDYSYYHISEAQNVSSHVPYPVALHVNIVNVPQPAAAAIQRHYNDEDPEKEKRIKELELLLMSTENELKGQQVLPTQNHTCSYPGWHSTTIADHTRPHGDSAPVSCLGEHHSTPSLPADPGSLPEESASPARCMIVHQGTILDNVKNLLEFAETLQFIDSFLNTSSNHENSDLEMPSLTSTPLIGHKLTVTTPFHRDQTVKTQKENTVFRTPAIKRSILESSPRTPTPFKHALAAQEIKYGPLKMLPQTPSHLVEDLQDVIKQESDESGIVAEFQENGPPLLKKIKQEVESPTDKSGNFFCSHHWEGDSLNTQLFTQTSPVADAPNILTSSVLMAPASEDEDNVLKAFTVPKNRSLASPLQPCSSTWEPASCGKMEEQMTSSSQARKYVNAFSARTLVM
# How it was run: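 Using HepG2 liver cells bearing transiently transfected cis-promoter reporter constructs, the assay measures induction or loss of reporter mRNA after 24 hours of dosing. Detection used fluorescently labeled RT-PCR products separated by capillary electrophoresis.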
# [14] = target: Nuclear respiratory factor 1 (Homo sapiens) (UniProt Q16656); test: ATG_NRF1_CIS: Attagene CIS-FACTORIAL HepG2 Assay for human Nuclear Respiratory Factor 1 (NRF1) Orphan Gene (AID 2282987; active = hit-call score of the fitted dose curve at least 0.9, where 1 is the maximum; inactive = score below 0.9); conditions: HepG2 NRF1 cis-element reporter, Attagene multiplex; actives raise or lower the signal
# How it was run: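 Reporter mRNA induction or loss in HepG2 cells after 24 h dosing; cis-regulated reporter constructs report endogenous transcription-factor activity. Quantified by RT-PCR/capillary electrophoresis fluorescence, DMSO-referenced.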
# [15] = ATG_GAL4_TRANS: Attagene TRANS-FACTORIAL HepG2 Assay for GAL4 (Internal Marker) (AID 2282976); conditions: HepG2 Attagene TRANS GAL4 internal marker reporter
# How it was run: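 Liver HepG2 line bearing multiplexed GAL4-UAS reporter constructs; 24 h chemical treatment. Transcripts were quantified as fluorescent fragments on capillary electrophoresis after RT-PCR and HpaI cut, with activity fitted upward from DMSO.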
# [16] = target: Glucocorticoid receptor (Homo sapiens) (UniProt P04150); test: ATG_GR_TRANS: Attagene TRANS-FACTORIAL HepG2 Assay for human Glucocorticoid Receptor (GR) (AID 2282978); conditions: HepG2 Attagene TRANS GR reporter, mRNA transcription;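 also: activators score as hits since higher reporter transcript over DMSO is fitted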
# How it was run: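 Transiently transfected HepG2 cells express chimeric NR-GAL4 proteins acting on GAL4-UAS reporter units. Compounds are applied for 24 h. mRNA induction over DMSO is measured by capillary electrophoresis.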
# [17] = target: Bile acid receptor (Homo sapiens) (UniProt Q96RI1); test: ATG_FXR_TRANS: Attagene TRANS-FACTORIAL HepG2 Assay for Farnesoid X Receptor (FXR) (AID 2282979); conditions: HepG2 Attagene TRANS FXR-GAL4 reporter transcription;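 also: hits raise reporter mRNA above DMSO so AC50 marks FXR activation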
# Bile acid receptor (Homo sapiens), sequence (Q96RI1 whole entry, looked up, the tested form may be a part): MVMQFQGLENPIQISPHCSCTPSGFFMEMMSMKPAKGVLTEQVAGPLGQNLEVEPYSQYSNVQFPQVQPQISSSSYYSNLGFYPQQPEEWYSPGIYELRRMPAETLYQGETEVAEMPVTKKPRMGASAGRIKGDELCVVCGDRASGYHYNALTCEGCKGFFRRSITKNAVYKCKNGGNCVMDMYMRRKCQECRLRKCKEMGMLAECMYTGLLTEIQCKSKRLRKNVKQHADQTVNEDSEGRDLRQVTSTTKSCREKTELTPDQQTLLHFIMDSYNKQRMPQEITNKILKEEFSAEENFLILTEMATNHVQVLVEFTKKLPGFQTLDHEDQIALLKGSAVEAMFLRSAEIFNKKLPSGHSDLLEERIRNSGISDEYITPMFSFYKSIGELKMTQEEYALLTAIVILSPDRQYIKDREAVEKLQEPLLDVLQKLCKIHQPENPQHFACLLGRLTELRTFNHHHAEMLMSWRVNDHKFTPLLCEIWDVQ
# How it was run: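 After 24 h chemical treatment of transfected HepG2 cells, GAL4-UAS reporter transcripts driven by an exogenous FXR-GAL4 fusion were measured by RT-PCR and capillary electrophoresis. Increases over DMSO were fitted.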
# [18] = target: Nuclear receptor subfamily 4 group A member 2 (Homo sapiens) (UniProt P43354); test: ATG_NURR1_TRANS: Attagene TRANS-FACTORIAL HepG2 Assay for human Nuclear Receptor Related Protein 1 (NURR1) (AID 2282985); conditions: HepG2 Attagene TRANS reporter, mRNA readout
# Nuclear receptor subfamily 4 group A member 2 (Homo sapiens), sequence (P43354 whole entry, looked up, the tested form may be a part): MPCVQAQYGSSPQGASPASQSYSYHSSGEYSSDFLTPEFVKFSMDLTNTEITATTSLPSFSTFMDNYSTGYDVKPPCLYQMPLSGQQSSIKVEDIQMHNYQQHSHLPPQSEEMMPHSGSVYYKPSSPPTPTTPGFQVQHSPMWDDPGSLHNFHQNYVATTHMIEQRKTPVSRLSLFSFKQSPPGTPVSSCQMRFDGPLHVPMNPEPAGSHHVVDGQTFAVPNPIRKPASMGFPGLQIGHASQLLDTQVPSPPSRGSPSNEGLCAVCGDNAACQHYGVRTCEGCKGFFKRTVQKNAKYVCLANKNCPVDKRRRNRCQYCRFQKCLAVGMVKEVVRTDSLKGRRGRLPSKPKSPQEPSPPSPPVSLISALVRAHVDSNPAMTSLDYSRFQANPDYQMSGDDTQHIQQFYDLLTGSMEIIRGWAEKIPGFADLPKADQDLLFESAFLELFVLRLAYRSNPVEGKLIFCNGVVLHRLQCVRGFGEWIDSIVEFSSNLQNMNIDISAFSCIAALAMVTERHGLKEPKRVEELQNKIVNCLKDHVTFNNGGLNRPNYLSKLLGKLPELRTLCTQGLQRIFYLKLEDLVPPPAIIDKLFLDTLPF
# How it was run: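 Transient transfection of HepG2, human liver cells, with multiple GAL4-UAS reporter transcription units. Cells dosed 24 h, RNA isolated, reverse-transcribed, PCR-amplified, FAM-labelled, HpaI-digested, sized by capillary electrophoresis. DMSO served as negative control.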
# [19] = target: Steroid hormone receptor ERR1 (Homo sapiens) (UniProt P11474); test: ATG_ERRa_TRANS: Attagene TRANS-FACTORIAL HepG2 Assay for human Estrogen-Related Receptor alpha (ERRa) (AID 2282971); conditions: HepG2 Attagene TRANS reporter, ERRa transactivation
# How it was run: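 Signal gain relative to DMSO for an ERRa-Gal4 chimeric receptor, read as reporter mRNA by RT-PCR/capillary electrophoresis. Human HepG2 liver cells, transient multiplex reporter transfection, 24 h chemical exposure.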
# [20] = target: Estrogen-related receptor gamma (Homo sapiens) (UniProt P62508); test: ATG_ERRg_TRANS: Attagene TRANS-FACTORIAL HepG2 Assay for human Estrogen-Related Receptor gamma (ERRg) (AID 2282977); conditions: HepG2 Attagene TRANS reporter, ERRg transactivation;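 also: hits increase reporter signal over DMSO so potencies reflect activators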
# Estrogen-related receptor gamma (Homo sapiens), sequence (P62508 whole entry, looked up, the tested form may be a part): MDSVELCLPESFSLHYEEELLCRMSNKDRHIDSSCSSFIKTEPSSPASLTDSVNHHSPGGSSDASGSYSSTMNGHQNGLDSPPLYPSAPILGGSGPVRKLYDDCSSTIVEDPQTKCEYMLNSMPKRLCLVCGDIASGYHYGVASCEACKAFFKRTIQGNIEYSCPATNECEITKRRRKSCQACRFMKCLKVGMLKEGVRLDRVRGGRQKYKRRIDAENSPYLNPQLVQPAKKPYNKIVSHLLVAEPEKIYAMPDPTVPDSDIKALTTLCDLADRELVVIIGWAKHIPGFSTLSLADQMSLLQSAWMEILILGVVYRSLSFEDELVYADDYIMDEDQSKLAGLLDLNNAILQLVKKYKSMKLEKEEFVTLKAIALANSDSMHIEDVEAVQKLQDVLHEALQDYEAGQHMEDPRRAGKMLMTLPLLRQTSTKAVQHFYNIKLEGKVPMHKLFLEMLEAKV
# How it was run: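 Transfect HepG2 with multiple GAL4-UAS reporter transcription units; dose chemicals 24 h; isolate RNA, reverse-transcribe with oligo(dT), PCR-amplify, label with 6-FAM, digest with HpaI; size fragments by capillary electrophoresis. DMSO serves as negative control.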
compound,measurement,setting,value
CCCCCCCCCCCCO,outcome,[1],inactive
same,outcome,[2],inactive
same,outcome,[3],inactive
same,outcome,[4],inactive
same,outcome,[5],inactive
same,outcome,[6],inactive
same,outcome,[7],inactive
same,outcome,[8],inactive
same,outcome,[9],inactive
same,outcome,[10],inactive
same,outcome,[11],inactive
same,outcome,[12],inactive
same,outcome,[13],inactive
same,outcome,[14],inactive
COc1ccc2cc(S(=O)(=O)N[C@H](CC(=O)N[C@H](Cc3ccc(CN4[C@H](C)CCC[C@@H]4C)cc3)C(=O)N(C)C(C)C)c3ccc4c(c3)OCO4)ccc2c1,outcome,[1],inactive
same,outcome,[2],inactive
same,outcome,[3],inactive
same,AC50,[5],11 µM (active)
same,AC50,[6],11 µM (active)
same,outcome,[7],inactive
same,outcome,[15],inactive
same,outcome,[16],inactive
same,outcome,[17],inactive
same,outcome,[8],inactive
same,outcome,[9],inactive
same,outcome,[10],inactive
same,outcome,[18],inactive
same,outcome,[13],inactive
O=C(OCCCCCCOC(=O)c1ccccc1)c1ccccc1,outcome,[1],inactive
same,outcome,[2],inactive
same,outcome,[3],inactive
same,outcome,[4],inactive
same,outcome,[5],inactive
same,outcome,[19],inactive
same,outcome,[6],inactive
same,outcome,[20],inactive
same,outcome,[16],inactive
same,outcome,[17],inactive
same,outcome,[8],inactive
same,outcome,[10],inactive
same,outcome,[11],inactive
same,outcome,[18],inactive
same,outcome,[13],inactive
CCCCCCCCCCCO,outcome,[1],inactive
same,outcome,[2],inactive
same,outcome,[3],inactive
same,outcome,[5],inactive
same,outcome,[6],inactive
same,AC50,[7],158 µM (active)
same,outcome,[15],inactive
same,outcome,[17],inactive
same,AC50,[12],166 µM (active)
same,outcome,[18],inactive
same,outcome,[13],inactive
same,outcome,[14],inactive
OC12N=C(c3ccccc3)SC1Cc1cc(Cl)ccc12 (stereo not drawn),outcome,[1],inactive
same,outcome,[2],inactive
same,outcome,[3],inactive
same,AC50,[5],3.97 µM (active)
same,outcome,[19],inactive
same,outcome,[6],inactive
same,outcome,[7],inactive
same,outcome,[15],inactive
same,outcome,[20],inactive
same,outcome,[17],inactive
same,outcome,[8],inactive
same,outcome,[9],inactive
same,outcome,[10],inactive
same,outcome,[12],inactive
same,outcome,[18],inactive
same,outcome,[13],inactive
CCCCOC(=O)c1ccc(O)cc1,outcome,[1],inactive
same,outcome,[2],inactive
same,AC50,[3],72.4 µM (active) and 51.8 µM (active)
same,outcome,[3],inactive
same,AC50,[6],107 µM (active)
same,outcome,[6],inactive
same,outcome,[7],inactive
same,outcome,[15],inactive
same,outcome,[16],inactive
same,AC50,[17],66.1 µM (active)
same,outcome,[17],inactive
same,outcome,[8],inactive
same,outcome,[9],inactive
same,outcome,[10],inactive
same,outcome,[11],inactive
same,outcome,[12],inactive
same,AC50,[18],100 µM (active)
same,outcome,[18],inactive
same,AC50,[13],162 µM (active)
same,outcome,[13],inactive
O=c1[nH]sc2ccccc12,outcome,[1],inactive
same,outcome,[2],inactive
same,outcome,[3],inactive
same,outcome,[4],inactive
same,outcome,[5],inactive
same,AC50,[6],52.9 µM (active)
same,outcome,[20],inactive
same,outcome,[17],inactive
same,outcome,[10],inactive
same,outcome,[11],inactive
same,outcome,[13],inactive
CN(C[C@@H](CC[N+]12CCC(C3CCCCC3)(CC1)CC2)c1ccc(Cl)c(Cl)c1)C(=O)c1cc(C(F)(F)F)cc(C(F)(F)F)c1,outcome,[1],inactive
same,outcome,[2],inactive
same,outcome,[3],inactive
same,outcome,[4],inactive
same,outcome,[5],inactive
same,outcome,[6],inactive
same,outcome,[20],inactive
same,outcome,[16],inactive
same,outcome,[11],inactive
same,AC50,[12],18.4 µM (active)
same,outcome,[13],inactive
